Results on 40 compounds are retold here after PubChem BioAssay.

Several values for one entry are separate records, joined by “and”; a condition that tells them apart may be missing. Identical values can stand only once. A number with no mark means an inactive call.

The target of the test is Homeobox protein Hox-A13 (Mus musculus) (UniProt Q62424). In words: inhibitors of HoxA13-DNA binding, primary screen, biochemical, fluorescence polarization, labeled oligonucleotide (AID 1185). As to conditions: 15 min, higher = more signal, called active from +8 up or from −8 down. Background: Polarisation of emitted light reports the rotation of a fluorescent probe.
Homeobox protein Hox-A13 (Mus musculus), sequence (Q62424 whole entry, looked up): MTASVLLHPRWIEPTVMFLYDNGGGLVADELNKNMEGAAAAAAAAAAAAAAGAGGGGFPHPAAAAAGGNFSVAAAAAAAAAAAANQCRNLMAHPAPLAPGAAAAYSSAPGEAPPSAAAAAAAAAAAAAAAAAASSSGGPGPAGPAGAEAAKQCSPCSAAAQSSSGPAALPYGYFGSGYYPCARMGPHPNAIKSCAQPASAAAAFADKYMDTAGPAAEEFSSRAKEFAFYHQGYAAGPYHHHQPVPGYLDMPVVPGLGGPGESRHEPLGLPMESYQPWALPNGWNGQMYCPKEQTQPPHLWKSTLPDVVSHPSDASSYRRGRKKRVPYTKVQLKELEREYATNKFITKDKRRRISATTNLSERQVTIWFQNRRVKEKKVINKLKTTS
Turning to `COC(=O)C1=C2N(Cc3ccccc3)C(C)=C(C(=O)OC)[C@@H](c3ccccc3)N2C(=O)[C@](O)(C(=O)OC)C1`, the z-score is -5.1 and -1.13. As for `CCN1C(=O)[C@H]2[C@H]3[C@H](O)[C@H](O)CC(=NNC(=O)OCc4ccc(OC)cc4)[C@H]3CC[C@H]2C1=O`, the figure is 0.429; as for `C=CCN(C(=O)C1N(C(C)(C)CO)C(=O)C2C(C(=O)O)C3C=CC21O3)C(C)(C)C` (stereo not given), -1.11 and 0.241; as for `CC(CO)N1C(=O)[C@@H]2C3C(=O)OCCC=C[C@H]3OC23C=CCN(C(C)(C)C)C(=O)[C@@H]13` (stereo not given in full), -5.55 and -5.92. `C=CCN(Cc1ccccc1)C(=O)C1N(c2c(Cl)cccc2CO)C(=O)C2C(C(=O)O)C3C=CC21O3` (stereo not given): the z-score was 0.428 and -1.12.

For the compound `CC(C)=CCCC(C)=CCON=C1C[C@@H](O)[C@@H](O)[C@@H]2[C@@H]3C(=O)N([C@@H](C)c4ccccc4)C(=O)[C@@H]3CC[C@H]12`, the z-score is -0.414.

Consider `CO[C@H]1COC(=O)CC=C[C@@H](C)COC(=O)[C@@H](OCc2ccccc2)C=C[C@@H]1C`, for which the z-score is -0.383. The same measure for `CC(=O)OC[C@H]1O[C@H](C#CC(C)(C)C)C=C[C@@H]1OC(C)=O`: -2.75. As for `CCOC(=O)C[C@H]1[C@H](OC(=O)c2ccccc2-c2ccccc2)[C@@H](NC(=O)c2ccccc2)c2cc(OCCCO)ccc2N1C(=O)c1ccc2ccccc2n1`, the figure is -3.24 and -1.56; as for `C=CCN(CCCC)C(=O)C1N(CCOCCO)C(=O)C2C(C(=O)O)C3C=CC21O3` (stereo not given), -1.14 and -0.529; as for `COC(=O)[C@@]1(Cc2ccccc2)[C@H]2c3cc(C(=O)N(C)C)n(Cc4ccc(C)c(F)c4F)c3C[C@H]2CN1C(=O)c1ccccc1`, -4.22 and -3.34. In the case of `COC(=O)C1=C(C)N(Cc2ccccc2)C2=C3C(=O)N(c4ccccc4)C(=O)[C@@H]3[C@@](O)(C(=O)OC)C(=O)N2[C@@H]1c1ccccc1`, the z-score was -3.12 and -0.385. The same measure for `C=C(C)C(=O)OC[C@@H]1CN2[C@@H](CC[C@@H](C)[C@@H]2c2ccc(Br)cc2)C(=O)O1`: -3.29. As for `CC(C)=NO[C@@H](C)c1cc(-c2c(C)cc(C)cc2C)no1`, the figure is 0.387; as for `C=CCN(C(=O)C1N(CCCCCCO)C(=O)C2C(C(=O)O)C3C=CC21O3)C(C)(C)C` (stereo not given), -0.569 and -2.68; as for `C=C[C@@H](OC)[C@H](O)c1ccc(OC)c(O)c1`, -0.828 and 0.853. The same measure for `C=CCN(C(=O)C(c1cccs1)N(C(=O)/C=C\C(=O)O)C(C)(C)CO)c1ccc(OC)cc1` (stereo not given): -0.168 and -2.07; for `CCOC(=O)CCN1C(=O)[C@H]2[C@H]3[C@H](O)[C@H](O)CC(=NNC(=O)OCC)[C@@H]3CC[C@H]2C1=O`: 0.0438; for `COC(=O)C1=C(C)N(Cc2ccccc2)C2=C(C(C)=O)C[C@@](O)(C(=O)OC)C(=O)N2[C@@H]1c1ccccc1`: -1.52 and -2.36. As to `CC(C)=NOCc1ccc(-c2cn([C@@H]3COC[C@H]3O)nn2)cc1`, the z-score was -0.221. Take `CCOC(=O)[C@@H]1CC=C2CC1C(=O)N1CCC[C@@H]1[C@H]2O[Si](C)(C)C(C)(C)C` (stereo not given in full): the z-score was -1.82 and -4.44. As for `C[C@@H]1CC[C@H]2C(=O)O[C@H](CN=[N+]=[N-])CN2[C@H]1c1ccc(Br)cc1`, the figure is -1.98 and -3.31.

Consider `Cc1cc2c(nc1C)CCCN2CC(O)CN1CCCc2nc(-c3ccc(Br)cc3)ccc21` (stereo not given), for which the z-score is -7.89 and -7.9. As to `COC(=O)C1=C(C)N(Cc2ccccc2)[C@]23O[C@](C(=O)OC)(C(=O)N2[C@@H]1c1ccccc1)[C@H]1C(=O)N(c2ccccc2)C(=O)[C@H]13`, the z-score was -2.26 and -1.88.

Consider `COC(=O)C1=C(C)N(Cc2ccccc2)C2=C3C(=O)N(C)C(=O)[C@@H]3[C@@](O)(C(=O)OC)C(=O)N2[C@@H]1c1ccccc1`, for which the z-score was -1.2 and -0.234. Regarding `CO[C@@H]1COC(=O)[C@H](Cc2ccccc2)NC(=O)CC=C[C@@H](C)[C@H](OC)COC(=O)[C@@H](C)NC(=O)CC=C[C@H]1C`, the z-score was -0.525 and -0.47. The same measure for `CCOC(=O)NN=C1C[C@@H](O)[C@@H](O)[C@@H]2[C@@H]3C(=O)N(Cc4ccccc4)C(=O)[C@@H]3CC[C@@H]12`: -0.411. As for `C=CCN(C(=O)C1N(c2c(Cl)cccc2CO)C(=O)C2C(C(=O)O)C3C=CC21O3)C(C)(C)C` (stereo not given), the figure is -1.56 and 0.87; as for `CO[C@@H]1COC(=O)CC=C[C@H](C)[C@@H](NS(=O)(=O)c2ccc(C)cc2)COC(=O)CC=C[C@@H]1C`, -1.05 and -2.69.

Take `Cc1ccc(S(=O)(=O)OC[C@@H]2CN3[C@@H](CC[C@@H](C)[C@@H]3c3ccc(Br)cc3)C(=O)O2)cc1`: the z-score is 0.16 and 0.956. Regarding `COC(=O)C1=C(C)N(Cc2ccccc2)[C@]23O[C@](C(=O)OC)(C(=O)N2[C@@H]1c1ccccc1)[C@H]1C(=O)N(C)C(=O)[C@H]13`, the z-score is -3.58 and -1.73. As for `COC(=O)[C@H](C)NC(=O)CCC1CC(OC(=O)NCCc2ccc(F)cc2)CC2(CCCC(COC(=O)NCCCN3CCCC3=O)O2)O1` (stereo not given in full), the z-score was -4.1. The same measure for `C#CCCCON=C1C[C@@H](O)[C@@H](O)[C@@H]2[C@@H]3C(=O)N(C4CCCCC4)C(=O)[C@@H]3CC[C@H]12`: 0.504; for `C=CC[C@@H](O)c1ccc(OCCO)cc1`: -0.948 and -0.931; for `C=CCN(C(=O)C(c1cccs1)N(C(=O)/C=C\C(=O)O)c1c(Cl)cccc1CO)c1ccc(OC)cc1` (stereo not given): 0.171 and -1.67. With `CCCC[C@@H]1CN2[C@H](c3ccc(Br)cc3)[C@@H](C)CC[C@H]2C(=O)O1`, the z-score is -1.48 and -3.43. As for `CO[C@@H]1COC(=O)CC=C[C@H](C)COC(=O)[C@H](C)NC(=O)CC=C[C@H]1C`, the figure is -0.16; as for `C[C@@H]1CC[C@H]2C(=O)N3[C@@H](CC[C@@H](C)[C@@H]3c3ccc(-c4ccco4)cc3)C(=O)N2[C@H]1c1ccc(-c2ccco2)cc1`, -1.46 and 0.517. On to `CCCCCN1CC=CC23O[C@@H]4C=CCCOC(=O)C4[C@H]2C(=O)N(C(C)CO)[C@@H]3C1=O` (stereo not given in full), for which the z-score is -5.44 and -4.65. The same measure for `CO[C@H]1COC(=O)CC=C[C@H](C)[C@H](OC)COC(=O)[C@@H](C)COC(=O)CC=C[C@@H]1C`: 0.397 and 0.774.
